Assay outcomes (PubChem BioAssay)
Most compounds without a hit are left out; they make up all but 6.6% or so of the library.
BoNT A protease: BoNT/A light chain protease inhibitors, primary screen, biochemical, flow cytometry, MLPCN library; Botulinum neurotoxin type A light chain protease (Clostridium botulinum A str. ATCC 3502); multiplex microsphere protease substrate cleavage; inhibition, % at 10 µM; 0.17% of 360,000 active; further: plate controls were buffer without enzyme for full effect and enzyme alone for no effect
FBA Mtb inh: Mtb FBA enzyme inhibitors, primary screen, biochemical, fluorescence, strain H37Rv; purified M. tuberculosis FBA, fluorescence read-out; inhibition, % at 1 µM; 2.3% of 360,000 active; Fructose-bisphosphate aldolase (Mycobacterium tuberculosis (strain ATCC 25618 / H37Rv)), …; AID 588726, 2011; in the data active means inhibition above about 27%;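 further: 0% = vehicle and 100% = reference inhibitor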
Target sequence (P9WQA3 whole entry, looked up): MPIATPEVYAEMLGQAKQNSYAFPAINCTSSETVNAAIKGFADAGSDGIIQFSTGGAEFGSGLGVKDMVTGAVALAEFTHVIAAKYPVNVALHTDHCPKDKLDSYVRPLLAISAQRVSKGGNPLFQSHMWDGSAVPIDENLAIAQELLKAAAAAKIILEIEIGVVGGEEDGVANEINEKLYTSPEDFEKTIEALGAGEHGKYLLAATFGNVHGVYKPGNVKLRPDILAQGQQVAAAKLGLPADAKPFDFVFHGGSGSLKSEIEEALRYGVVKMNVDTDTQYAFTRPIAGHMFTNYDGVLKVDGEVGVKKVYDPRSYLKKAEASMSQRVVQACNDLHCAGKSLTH
Anthrax LF inh2: Bacillus anthracis LF protease inhibitors, primary screen, biochemical, multiplex microsphere, MLPCN library; Lethal factor (Bacillus anthracis), P15917; multiplex microsphere protease cleavage assay; inhibition, % at 10 µM; 0.12% of 360,000 active; AID 588501, 2011; further: plate controls were buffer without enzyme for full effect and enzyme alone for no effect
GDH-TPI counter-1: GDH-TPI coupling enzyme inhibitors, primary screen, artefact control for M. tuberculosis FBA inhibitor project, biochemical, absorbance, full deck. AID 588335, 2011. 1.2% of 360,000 active. inhibition, % at 4.8 µM. GDH-TPI coupled enzyme counterscreen, NADH absorbance; in the data active means inhibition above about 30%;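 further: 0% = DMSO wells and 100% = wells lacking the enzyme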
BoNT F protease: BoNT/F light chain protease inhibitors, primary screen, biochemical, flow cytometry, MLPCN library | Multiplex microsphere protease cleavage assay | inhibition, % at 10 µM | 0.22% of 360,000 active | AID 588497, 2011; in the data active means inhibition above about 35%, passing the limit was not always enough; inconclusive means no clear call, values can overlap the other calls; further: plate controls were buffer without enzyme for full effect and enzyme alone for no effect
Autofluor counter: counter-screen for toxin protease inhibitors: compound fluorescence; compound autofluorescence counterscreen, microsphere flow cytometry; active compounds read high; fluorescence intensity (test concentration not listed); 3.1% of 360,000 active; in the data active means fluorescence intensity above about 16000; inconclusive means no clear call, values can overlap the other calls
Mtb FBA inh conf: M. tuberculosis aldolase blockers, biochemical, fluorescence, strain H37Rv, confirmation; purified M. tuberculosis FBA, fluorescence read-out; 78% of 5,600 active; inhibition, % at 1 µM; shares compounds with FBA Mtb inh; in the data active means inhibition above about 27%;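 further: 0% = vehicle wells and 100% = reference inhibitor wells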
GDH-TPI counter-2: GDH-TPI coupling enzyme inhibitors, artefact control for M. tuberculosis FBA inhibitor project, biochemical, fluorescence, high throughput | inhibition, % at 1 µM | shares compounds with FBA Mtb inh | GDH-TPI coupled enzyme counterscreen | AID 652141, 2013 | 81% of 5,600 active; in the data active means inhibition above about 10%
* marks the source's active call; other numbers are inactive results; ? = inconclusive; nt = not tested or not shown; + = active, no number. Unless noted, no stated cut-off is given here; in the data, active means inhibition above about 30%; inconclusive means no clear call, values can overlap the other calls; inactive means below that.

SMILES	BoNT A protease	FBA Mtb inh	Anthrax LF inh2	GDH-TPI counter-1	BoNT F protease	Autofluor counter	Mtb FBA inh conf	GDH-TPI counter-2
CNC(=S)N/N=C/c1ccc(OCC(=O)Nc2c(C)cc(C)cc2C)c(OC)c1	-0.5	4.6	-2.9	24.6	-1.0	1940	nt	nt
O=C(COc1ccccc1)Nc1cccc(-c2nc3cc4ccccc4cc3[nH]2)c1	3.0	72.1*	1.8	28.7	-13.2	8758	101.2*	79.4*
Cc1ccc(C(=O)OC(C)C(=O)NC(C)CCc2ccccc2)o1 (centres undefined)	0.2	-0.3	4.3	9.0	5.2	3924	nt	nt
CN1C(=O)C(CC(=O)NCCc2ccccc2)N(NC(=O)c2ccc(Cl)cc2)C1=S (centres undefined)	?	-1.9	-13.0	-3.4	?	3636	nt	nt
COc1ccc2nc(C)cc(SCC(=O)N/N=C/c3ccc(O)c(O)c3)c2c1	-0.1	-1.9	-2.6	12.8	-7.3	4307	nt	nt
CCN(CC)c1ccc2c(C)c(CN3CCOCC3)c(=O)oc2c1	1.8	88.0*	-0.3	17.0	2.7	4695	-3.1	-5.3
CC(C)NC(=O)c1cnc(Sc2ncc(C(F)(F)F)cc2Cl)n1C	0.3	0.7	2.1	4.1	2.3	2671	nt	nt
O=C(CC(C(=O)O)c1cccc(Br)c1)c1ccc(Cl)cc1 (centres undefined)	-0.1	-0.5	-3.1	7.3	-24.8	3044	nt	nt
CCc1ccc2c(c1)C(O)(CC(=O)c1cccs1)C(=O)N2 (centres undefined)	-0.3	5.8	-1.6	5.7	-4.2	4358	nt	nt
CC(=O)Nc1ccc(S(=O)(=O)N(C)c2ccc(OCCOc3ccccc3F)cc2)cc1	-3.2	1.4	-2.5	7.3	-7.1	6783	nt	nt
O=C(CN(Cc1cccs1)C(=O)CNS(=O)(=O)c1ccccc1)NC1CCCC1	-0.2	-4.1	-0.1	-1.9	-2.9	4813	nt	nt
Cn1c(CO)cnc1SCc1ccc(F)cc1	0.5	1.6	-4.4	1.9	0.4	4641	nt	nt
Cc1cccc(CSc2nnnn2-c2ccccc2)c1	0.3	1.1	-4.0	11.2	3.5	2478	nt	nt
O=S(=O)(c1ccccc1)n1ccc(-c2cnc(-c3ccccc3)s2)n1	0.5	2.0	-1.9	5.2	1.6	3844	nt	nt
CC1Cc2ccccc2N1C(=O)COC(=O)c1ccccc1NCCO (centres undefined)	-4.2	109.3*	0.3	15.8	-0.5	6754	79.9*	67.4*
CN(C)CCNC(=O)c1ccc(-c2cnn(C)c2)c2ccoc12	-0.3	85.1*	-6.8	3.6	-7.9	4148	104.4*	94.0*
Cc1ccc(-c2nn(-c3ccccc3)cc2CO)o1	0.0	32.6*	-3.3	8.6	1.7	3142	75.9*	53.8*
COc1ccccc1-c1cc(C(=O)NCc2ccc(F)cc2)no1	2.4	1.8	-1.3	6.2	-2.1	16081	nt	nt
O=C(O)/C=C\C(=O)Nc1ccccc1C(=O)NCc1ccccc1	0.0	52.4*	-2.1	10.4	-2.7	4837	-5.4	-3.1
CN(C(=O)Nc1ccc(F)cc1)[C@H]1C[C@H]2c3[nH]c4ccccc4c3CCN2C(=O)[C@H]1CO	0.4	6.0	1.1	-10.3	-2.9	3823	nt	nt
Cc1cc(C)cc(OC(C)c2ccnc3nc(/N=C/N(C)C)nn23)c1 (centres undefined)	0.4	18.3	-3.5	12.1	3.8	9768	nt	nt
CC(=O)NNC(=O)c1cc2c3ccccc3n(C)c2s1	0.7	8.4	-8.0	20.2	0.0	3149	nt	nt
CCCC(=O)N1CCC1(C)C(=O)NS(=O)(=O)c1cccc(C)c1 (centres undefined)	-0.5	3.0	-4.5	-4.0	-2.3	3869	nt	nt
CC(NC(=O)C1=CC=CN2CCS(=O)(=O)N=C12)c1ccc(Cl)cc1Cl (centres undefined)	1.4	28.9*	0.8	1.0	7.4	3906	125.5*	94.7*
COC(=O)C1=C(C)NC2=C(C(=O)CCC2)C1c1cn(Cc2ccc(Br)cc2)nc1-c1ccccc1 (centres undefined)	-0.2	27.8*	-0.3	9.7	10.1	4572	41.4*	29.8*
SMILES	BoNT A protease	FBA Mtb inh	Anthrax LF inh2	GDH-TPI counter-1	BoNT F protease	Autofluor counter	Mtb FBA inh conf	GDH-TPI counter-2
N#Cc1cc(Cl)c(NCC2CCCO2)cc1C#N (centres undefined)	-0.2	37.6*	-4.0	21.4	-1.7	3889	76.6*	65.4*
O=C(NC1CCCCC1)c1cc(S(=O)(=O)N2CCCC2)ccc1Cl	0.5	104.2*	11.4	0.0	-6.3	3827	76.9*	57.8*
O=C1N[C@@H](Cc2cnc[nH]2)C(=O)N2CCC[C@@H]12	-0.8	4.0	-16.9	9.8	-2.4	4660	nt	nt
Cc1ccc(C)c(Cc2c(C)nc3c(C(=O)N4CCOCC4)cnn3c2C)c1	1.9	62.0*	-0.7	6.3	3.7	22707*	nt	+
C=C1N(c2ccccc2)C(=O)OC1(C)C	-0.8	-0.5	0.0	9.3	-7.9	1996	nt	nt
CCCCn1nc2cc(C(=O)NC3CCCc4ccccc43)ccc2c1OCC (centres undefined)	-0.6	36.4*	2.1	3.1	-5.3	3961	184.0*	131.6*
CCc1c(C)nc2cc(-c3cccc(Br)c3)[nH]n2c1=O	-3.3	8.1	-5.4	15.4	0.1	3187	nt	nt
CCOC(=O)C1=C(CSc2nc(-c3ccccc3)ccc2C#N)OC(N)=C(C#N)C1c1ccc(OC)cc1 (centres undefined)	5.8	74.4*	5.0	14.6	18.9	4352	111.6*	92.6*
COc1cccc(NC(=O)COc2ccc(C(=O)N3CCN(C)CC3)cc2)c1	1.1	6.9	-1.9	16.4	9.7	5702	nt	nt
Cc1cc(C)c(NC(=O)c2cn3c4c(c(N5CCN(C)CC5)c(F)cc4c2=O)OCC3C)c(C)c1 (centres undefined)	-0.8	27.6*	1.3	5.6	-1.4	8757	+	+
CCOC(=O)/C=C/[C@H]1CCc2cccc(Cl)c2O1	-0.6	67.1*	-4.7	-3.6	-8.0	2947	8.7	7.0
Cn1c(CN2CCCC2)nc2cc(NC(=O)COc3ccc([N+](=O)[O-])cc3)ccc21	0.4	1.3	2.6	16.6	-2.8	2473	nt	nt
